# Source: article PMC7862700, “An all-to-all approach to the identification of sequence-specific readers for epigenetic DNA modifications on cytosine”
# What was measured:
# Assay in all cases: DAPPL (digital affinity profiling via proximity ligation, sequencing); 10 mM Tris-HCl pH 7.5, 50 mM NaCl, 1 mM DTT, 4% glycerol, room temperature, 30 min; GST-TFs on glutathione beads, 16-mer random dsDNA library, 0.1% formaldehyde crosslink after washing; high values mean tight binding
# FLI1 = biological target: T1, FLI1 (Homo sapiens, UniProt Q01543 1-452); conditions: protein: recombinant; tags: N-terminal GST; dsDNA, one strand shown
# T1 sequence: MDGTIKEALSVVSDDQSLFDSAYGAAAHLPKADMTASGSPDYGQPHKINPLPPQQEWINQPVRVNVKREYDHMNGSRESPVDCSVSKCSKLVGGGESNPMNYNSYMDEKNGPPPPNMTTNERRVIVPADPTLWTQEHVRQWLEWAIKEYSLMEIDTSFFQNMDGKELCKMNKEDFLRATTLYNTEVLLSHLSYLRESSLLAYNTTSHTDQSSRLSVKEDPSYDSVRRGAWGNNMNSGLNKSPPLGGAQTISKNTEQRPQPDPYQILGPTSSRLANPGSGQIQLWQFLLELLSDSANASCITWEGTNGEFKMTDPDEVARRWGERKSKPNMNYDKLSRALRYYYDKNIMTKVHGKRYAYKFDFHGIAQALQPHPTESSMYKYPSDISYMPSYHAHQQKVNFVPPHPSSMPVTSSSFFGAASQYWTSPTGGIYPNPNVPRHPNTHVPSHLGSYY
# How it was run: (§1)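 Pools of DNA-barcoded human transcription factors, expressed in yeast as GST fusions on glutathione beads and combined with a tag-only sample, were incubated with 200 nmole of a 16-mer random double-stranded DNA library. Incubation took 30 min at room temperature in Tris/NaCl/DTT/glycerol buffer and was followed by washing, 0.1% formaldehyde crosslinking, proximity ligation (BsaI/T4 ligase, 1 h, 37 °C), PCR amplification and sequencing on an Illumina NextSeq500. Binding signal is the ratio of a hexamer's read frequency for a factor to its frequency for the tag-only sample.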
# ELK1 = biological target: T2, ELK1 (Homo sapiens, UniProt P19419 1-428); conditions: protein: recombinant; tags: N-terminal GST; dsDNA, one strand shown
# T2 sequence: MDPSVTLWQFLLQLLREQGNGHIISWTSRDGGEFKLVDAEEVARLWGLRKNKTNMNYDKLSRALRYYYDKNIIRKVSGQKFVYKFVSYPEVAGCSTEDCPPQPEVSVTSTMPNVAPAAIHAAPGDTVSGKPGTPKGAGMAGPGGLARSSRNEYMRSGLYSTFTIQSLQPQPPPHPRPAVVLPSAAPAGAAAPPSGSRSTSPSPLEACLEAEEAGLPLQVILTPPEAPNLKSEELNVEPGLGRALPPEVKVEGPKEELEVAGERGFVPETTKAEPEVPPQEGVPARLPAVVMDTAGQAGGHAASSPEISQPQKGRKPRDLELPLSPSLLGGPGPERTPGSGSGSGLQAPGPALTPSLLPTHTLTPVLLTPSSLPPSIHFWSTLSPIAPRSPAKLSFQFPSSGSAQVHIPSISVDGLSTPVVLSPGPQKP
# How it was run: as §1
# GABPA = biological target: T3, GABPA (Homo sapiens, UniProt Q06546 1-454); conditions: protein: recombinant; tags: N-terminal GST; dsDNA, one strand shown
# T3 sequence: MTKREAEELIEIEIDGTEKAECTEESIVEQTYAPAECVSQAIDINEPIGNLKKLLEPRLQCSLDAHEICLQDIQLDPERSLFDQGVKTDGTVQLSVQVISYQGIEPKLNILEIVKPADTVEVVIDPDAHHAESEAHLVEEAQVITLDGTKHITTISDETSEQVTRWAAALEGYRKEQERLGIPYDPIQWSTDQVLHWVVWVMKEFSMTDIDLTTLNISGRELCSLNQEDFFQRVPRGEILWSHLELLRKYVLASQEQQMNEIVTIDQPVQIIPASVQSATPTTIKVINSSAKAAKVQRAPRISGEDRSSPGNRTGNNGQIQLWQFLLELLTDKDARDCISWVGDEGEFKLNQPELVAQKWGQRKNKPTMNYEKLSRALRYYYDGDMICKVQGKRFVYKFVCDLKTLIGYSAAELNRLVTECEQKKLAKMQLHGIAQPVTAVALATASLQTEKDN
# How it was run: as §1
# ERG = biological target: T4, ERG (Homo sapiens, UniProt P11308 1-479); conditions: protein: recombinant; tags: N-terminal GST; dsDNA, one strand shown
# T4 sequence: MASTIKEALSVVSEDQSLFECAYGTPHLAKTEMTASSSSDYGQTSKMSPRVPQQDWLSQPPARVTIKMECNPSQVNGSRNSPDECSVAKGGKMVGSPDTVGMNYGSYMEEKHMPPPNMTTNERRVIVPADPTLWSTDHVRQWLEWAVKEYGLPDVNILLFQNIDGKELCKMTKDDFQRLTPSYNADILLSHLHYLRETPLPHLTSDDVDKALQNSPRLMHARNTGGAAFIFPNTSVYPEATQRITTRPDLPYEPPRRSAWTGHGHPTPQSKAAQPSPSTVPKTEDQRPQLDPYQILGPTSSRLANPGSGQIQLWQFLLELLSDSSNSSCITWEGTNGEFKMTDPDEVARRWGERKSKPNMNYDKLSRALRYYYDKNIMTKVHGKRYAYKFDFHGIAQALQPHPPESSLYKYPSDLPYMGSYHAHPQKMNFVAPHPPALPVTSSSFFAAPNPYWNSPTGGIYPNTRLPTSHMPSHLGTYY
# How it was run: as §1
# ELF1 = ELF1 (Homo sapiens, UniProt P32519 1-619); conditions: protein: recombinant; tags: N-terminal GST; dsDNA, one strand shown
# How it was run: as §1
# EHF = biological target: T5, EHF (Homo sapiens, UniProt Q9NZC4 1-300); conditions: protein: recombinant; tags: N-terminal GST; dsDNA, one strand shown
# T5 sequence: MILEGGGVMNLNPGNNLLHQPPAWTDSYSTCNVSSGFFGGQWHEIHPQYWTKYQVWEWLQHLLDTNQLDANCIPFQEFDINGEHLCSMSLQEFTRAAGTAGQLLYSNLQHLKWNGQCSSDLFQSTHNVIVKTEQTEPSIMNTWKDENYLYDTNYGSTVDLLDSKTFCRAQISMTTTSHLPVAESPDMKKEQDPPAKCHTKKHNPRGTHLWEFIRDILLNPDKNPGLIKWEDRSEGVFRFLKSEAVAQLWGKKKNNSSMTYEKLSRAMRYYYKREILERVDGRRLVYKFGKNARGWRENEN
# How it was run: as §1
# SPI1 = SPI1 (Homo sapiens, UniProt P17947 1-270); conditions: protein: recombinant; tags: N-terminal GST; dsDNA, one strand shown
# How it was run: as §1
# SPIB = SPIB (Homo sapiens, UniProt Q01892 1-262); conditions: protein: recombinant; tags: N-terminal GST; dsDNA, one strand shown
# How it was run: as §1
# FEV = biological target: T6, FEV (Homo sapiens, UniProt Q99581 1-238); conditions: protein: recombinant; tags: N-terminal GST; dsDNA, one strand shown
# T6 sequence: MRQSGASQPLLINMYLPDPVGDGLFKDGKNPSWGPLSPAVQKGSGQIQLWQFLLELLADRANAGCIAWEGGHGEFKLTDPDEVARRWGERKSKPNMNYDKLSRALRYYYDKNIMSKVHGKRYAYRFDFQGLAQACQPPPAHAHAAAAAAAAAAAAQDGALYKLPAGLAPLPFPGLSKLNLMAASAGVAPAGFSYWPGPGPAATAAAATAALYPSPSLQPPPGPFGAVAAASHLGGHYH
# How it was run: as §1
# ETV5 = ETV5 (Homo sapiens, UniProt P41161 1-510); conditions: protein: recombinant; tags: N-terminal GST; dsDNA, one strand shown
# How it was run: as §1
# HSF1 = HSF1 (Homo sapiens, UniProt Q00613 1-529); conditions: protein: recombinant; tags: N-terminal GST; chain copies: 3; dsDNA, one strand shown
# How it was run: as §1
# SPIC = biological target: T7, SPIC (Homo sapiens, UniProt Q8N5J4 1-248); conditions: protein: recombinant; tags: N-terminal GST; dsDNA, one strand shown
# T7 sequence: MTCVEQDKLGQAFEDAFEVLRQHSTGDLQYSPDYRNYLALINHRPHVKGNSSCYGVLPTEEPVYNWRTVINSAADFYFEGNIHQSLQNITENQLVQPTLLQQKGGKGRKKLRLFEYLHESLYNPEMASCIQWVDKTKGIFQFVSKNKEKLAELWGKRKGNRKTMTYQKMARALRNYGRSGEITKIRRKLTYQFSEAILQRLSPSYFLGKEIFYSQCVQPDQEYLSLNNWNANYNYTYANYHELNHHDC
# How it was run: as §1
# ELF4 = ELF4 (Homo sapiens, UniProt Q99607 1-663); conditions: protein: recombinant; tags: N-terminal GST; dsDNA, one strand shown
# How it was run: as §1
# ELK4 = biological target: T8, ELK4 (Homo sapiens, UniProt P28324-2 1-405); conditions: protein: recombinant; tags: N-terminal GST; dsDNA, one strand shown
# T8 sequence: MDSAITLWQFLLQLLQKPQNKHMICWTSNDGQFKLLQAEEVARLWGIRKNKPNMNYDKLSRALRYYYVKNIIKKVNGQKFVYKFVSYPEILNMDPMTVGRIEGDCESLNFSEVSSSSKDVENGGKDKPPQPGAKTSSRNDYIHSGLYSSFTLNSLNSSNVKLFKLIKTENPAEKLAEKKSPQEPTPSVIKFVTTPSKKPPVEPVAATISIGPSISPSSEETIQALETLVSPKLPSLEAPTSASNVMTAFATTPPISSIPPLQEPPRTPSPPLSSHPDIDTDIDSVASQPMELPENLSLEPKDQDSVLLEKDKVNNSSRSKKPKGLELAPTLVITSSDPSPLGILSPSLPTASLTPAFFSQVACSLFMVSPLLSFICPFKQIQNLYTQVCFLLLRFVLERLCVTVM
# How it was run: as §1
# ETV2 = biological target: T9, ETV2 (Homo sapiens, UniProt O00321 1-342); conditions: protein: recombinant; tags: N-terminal GST; dsDNA, one strand shown
# T9 sequence: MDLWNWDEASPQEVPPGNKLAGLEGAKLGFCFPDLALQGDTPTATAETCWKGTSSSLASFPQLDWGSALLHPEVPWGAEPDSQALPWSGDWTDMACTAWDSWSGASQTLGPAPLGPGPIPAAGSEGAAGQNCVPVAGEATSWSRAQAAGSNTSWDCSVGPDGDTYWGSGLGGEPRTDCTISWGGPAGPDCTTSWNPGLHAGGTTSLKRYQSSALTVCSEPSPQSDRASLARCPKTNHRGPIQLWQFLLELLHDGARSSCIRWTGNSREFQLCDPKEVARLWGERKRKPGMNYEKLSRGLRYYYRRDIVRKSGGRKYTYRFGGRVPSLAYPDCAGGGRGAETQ
# How it was run: as §1
# ELF3 = biological target: T10, ELF3 (Homo sapiens, UniProt P78545 1-371); conditions: protein: recombinant; tags: N-terminal GST; dsDNA, one strand shown
# T10 sequence: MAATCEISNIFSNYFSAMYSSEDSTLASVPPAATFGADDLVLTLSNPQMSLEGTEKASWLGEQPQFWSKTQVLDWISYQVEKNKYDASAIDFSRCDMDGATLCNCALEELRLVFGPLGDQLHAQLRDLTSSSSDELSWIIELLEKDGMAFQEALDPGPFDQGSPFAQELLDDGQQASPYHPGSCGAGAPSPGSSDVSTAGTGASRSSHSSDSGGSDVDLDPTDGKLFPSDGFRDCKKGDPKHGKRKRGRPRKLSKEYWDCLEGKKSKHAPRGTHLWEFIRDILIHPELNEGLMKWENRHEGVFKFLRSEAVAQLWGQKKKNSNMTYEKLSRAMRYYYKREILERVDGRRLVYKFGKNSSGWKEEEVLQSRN
# How it was run: as §1
# CRX = CRX (Homo sapiens, UniProt O43186 1-299); conditions: protein: recombinant; tags: N-terminal GST; dsDNA, one strand shown
# How it was run: as §1
# ETV1 = ETV1 (Homo sapiens, UniProt P50549 1-477); conditions: protein: recombinant; tags: N-terminal GST; dsDNA, one strand shown
# How it was run: as §1
# Chain of ELF4 (Q99607 whole entry): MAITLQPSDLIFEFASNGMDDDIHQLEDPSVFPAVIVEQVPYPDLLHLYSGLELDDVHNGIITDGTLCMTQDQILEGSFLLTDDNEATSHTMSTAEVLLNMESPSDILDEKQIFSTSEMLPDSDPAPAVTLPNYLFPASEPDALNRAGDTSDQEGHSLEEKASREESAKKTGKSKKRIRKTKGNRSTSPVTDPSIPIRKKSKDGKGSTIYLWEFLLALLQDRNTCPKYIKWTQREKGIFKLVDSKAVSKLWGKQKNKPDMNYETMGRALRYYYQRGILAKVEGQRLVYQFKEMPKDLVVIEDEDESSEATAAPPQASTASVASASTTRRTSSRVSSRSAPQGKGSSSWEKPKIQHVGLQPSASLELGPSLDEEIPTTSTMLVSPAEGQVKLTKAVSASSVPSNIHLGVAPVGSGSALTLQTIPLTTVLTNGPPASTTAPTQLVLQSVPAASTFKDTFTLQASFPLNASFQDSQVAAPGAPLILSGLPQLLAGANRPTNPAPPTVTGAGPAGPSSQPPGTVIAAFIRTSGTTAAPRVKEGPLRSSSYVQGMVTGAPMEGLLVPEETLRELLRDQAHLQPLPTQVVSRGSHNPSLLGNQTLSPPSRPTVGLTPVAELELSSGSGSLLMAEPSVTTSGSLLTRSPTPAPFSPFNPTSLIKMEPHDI
# Chain of ELF1 (P32519 whole entry): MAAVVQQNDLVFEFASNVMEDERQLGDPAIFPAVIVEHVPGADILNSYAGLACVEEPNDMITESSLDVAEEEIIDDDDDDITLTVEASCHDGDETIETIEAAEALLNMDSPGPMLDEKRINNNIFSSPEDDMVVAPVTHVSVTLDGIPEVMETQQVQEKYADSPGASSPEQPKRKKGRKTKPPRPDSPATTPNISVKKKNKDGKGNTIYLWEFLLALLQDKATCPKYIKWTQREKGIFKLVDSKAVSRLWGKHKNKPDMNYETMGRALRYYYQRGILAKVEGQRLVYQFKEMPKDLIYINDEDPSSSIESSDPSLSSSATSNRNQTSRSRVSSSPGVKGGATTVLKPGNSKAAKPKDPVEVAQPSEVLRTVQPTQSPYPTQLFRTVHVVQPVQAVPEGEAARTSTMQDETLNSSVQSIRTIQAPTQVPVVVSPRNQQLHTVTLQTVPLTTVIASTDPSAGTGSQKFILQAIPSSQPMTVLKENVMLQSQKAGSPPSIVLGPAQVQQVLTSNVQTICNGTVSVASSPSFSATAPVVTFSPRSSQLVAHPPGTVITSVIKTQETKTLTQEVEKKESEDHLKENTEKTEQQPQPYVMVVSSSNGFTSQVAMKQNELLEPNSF
# Chain of SPIB (Q01892 whole entry): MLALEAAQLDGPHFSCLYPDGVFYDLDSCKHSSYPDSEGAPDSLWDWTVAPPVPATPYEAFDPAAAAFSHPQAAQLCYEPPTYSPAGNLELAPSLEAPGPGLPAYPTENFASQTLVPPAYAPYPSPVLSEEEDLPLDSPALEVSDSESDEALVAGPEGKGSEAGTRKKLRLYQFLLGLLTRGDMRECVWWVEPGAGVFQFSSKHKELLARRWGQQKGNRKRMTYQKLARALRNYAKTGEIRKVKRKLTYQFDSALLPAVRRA
# Chain of ETV5 (P41161 whole entry): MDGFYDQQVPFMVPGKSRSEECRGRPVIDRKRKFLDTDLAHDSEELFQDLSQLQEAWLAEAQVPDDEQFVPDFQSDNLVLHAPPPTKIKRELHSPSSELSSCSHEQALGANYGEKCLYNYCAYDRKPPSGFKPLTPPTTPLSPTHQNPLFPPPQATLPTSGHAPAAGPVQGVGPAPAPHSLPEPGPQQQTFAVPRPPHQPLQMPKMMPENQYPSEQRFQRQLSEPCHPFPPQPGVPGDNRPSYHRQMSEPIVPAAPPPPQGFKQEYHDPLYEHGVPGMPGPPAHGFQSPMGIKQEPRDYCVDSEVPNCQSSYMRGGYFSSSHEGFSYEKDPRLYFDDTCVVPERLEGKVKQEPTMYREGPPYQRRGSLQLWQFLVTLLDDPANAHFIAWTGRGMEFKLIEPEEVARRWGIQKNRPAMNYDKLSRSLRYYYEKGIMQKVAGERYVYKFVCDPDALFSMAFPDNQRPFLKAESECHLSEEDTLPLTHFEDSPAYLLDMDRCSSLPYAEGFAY
# Chain of ETV1 (P50549 whole entry): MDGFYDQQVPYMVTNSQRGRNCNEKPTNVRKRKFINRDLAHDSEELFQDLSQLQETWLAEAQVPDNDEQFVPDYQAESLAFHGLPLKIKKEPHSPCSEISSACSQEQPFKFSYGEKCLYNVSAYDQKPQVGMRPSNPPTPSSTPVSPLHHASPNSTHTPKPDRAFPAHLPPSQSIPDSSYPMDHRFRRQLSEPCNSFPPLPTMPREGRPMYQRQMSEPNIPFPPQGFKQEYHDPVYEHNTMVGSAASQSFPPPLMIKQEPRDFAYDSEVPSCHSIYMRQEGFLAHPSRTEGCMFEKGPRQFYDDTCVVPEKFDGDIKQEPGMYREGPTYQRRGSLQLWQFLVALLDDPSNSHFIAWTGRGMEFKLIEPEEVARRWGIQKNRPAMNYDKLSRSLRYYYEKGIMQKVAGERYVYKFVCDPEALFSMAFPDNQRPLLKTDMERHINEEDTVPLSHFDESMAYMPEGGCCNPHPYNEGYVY
# Chain of HSF1 (Q00613 whole entry): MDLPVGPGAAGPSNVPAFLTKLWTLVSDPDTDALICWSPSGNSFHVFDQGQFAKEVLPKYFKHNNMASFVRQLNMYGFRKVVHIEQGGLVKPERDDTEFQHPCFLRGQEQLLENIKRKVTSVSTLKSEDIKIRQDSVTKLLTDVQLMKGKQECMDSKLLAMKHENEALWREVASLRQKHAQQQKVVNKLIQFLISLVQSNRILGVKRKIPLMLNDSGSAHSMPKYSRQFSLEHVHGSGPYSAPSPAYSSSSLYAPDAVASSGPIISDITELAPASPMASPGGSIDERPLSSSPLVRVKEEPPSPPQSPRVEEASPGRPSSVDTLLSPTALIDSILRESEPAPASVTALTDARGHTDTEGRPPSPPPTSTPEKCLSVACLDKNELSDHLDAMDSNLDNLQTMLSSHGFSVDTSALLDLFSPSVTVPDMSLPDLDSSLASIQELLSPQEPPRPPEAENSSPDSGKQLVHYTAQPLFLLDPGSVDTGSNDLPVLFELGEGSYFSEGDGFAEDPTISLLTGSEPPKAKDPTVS
# Chain of CRX (O43186 whole entry): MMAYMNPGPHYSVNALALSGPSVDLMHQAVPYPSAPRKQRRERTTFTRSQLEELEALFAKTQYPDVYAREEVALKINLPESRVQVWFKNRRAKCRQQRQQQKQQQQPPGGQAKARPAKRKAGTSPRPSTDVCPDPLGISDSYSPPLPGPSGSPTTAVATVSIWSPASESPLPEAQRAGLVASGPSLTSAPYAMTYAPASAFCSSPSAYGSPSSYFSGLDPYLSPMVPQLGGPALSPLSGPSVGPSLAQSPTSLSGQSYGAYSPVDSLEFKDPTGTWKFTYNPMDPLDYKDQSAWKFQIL
sequence,measurement,setting,value
TATCGC,binding signal,FLI1,"1.13 fold enrichment (6-mer frequency, TF over GST control)"
same,binding signal,ELK1,"1.16 fold enrichment (6-mer frequency, TF over GST control)"
same,binding signal,GABPA,"1.23 fold enrichment (6-mer frequency, TF over GST control)"
same,binding signal,ERG,"1.15 fold enrichment (6-mer frequency, TF over GST control)"
same,binding signal,ELF1,"1.16 fold enrichment (6-mer frequency, TF over GST control)"
same,binding signal,EHF,"1.28 fold enrichment (6-mer frequency, TF over GST control)"
same,binding signal,SPI1,"1.08 fold enrichment (6-mer frequency, TF over GST control)"
same,binding signal,SPIB,"1.16 fold enrichment (6-mer frequency, TF over GST control)"
same,binding signal,FEV,"1.17 fold enrichment (6-mer frequency, TF over GST control)"
same,binding signal,ETV5,"1.13 fold enrichment (6-mer frequency, TF over GST control)"
same,binding signal,HSF1,"1.22 fold enrichment (6-mer frequency, TF over GST control)"
same,binding signal,SPIC,"1.21 fold enrichment (6-mer frequency, TF over GST control)"
same,binding signal,ELF4,"1.23 fold enrichment (6-mer frequency, TF over GST control)"
same,binding signal,ELK4,"1.3 fold enrichment (6-mer frequency, TF over GST control)"
same,binding signal,ETV2,"1.07 fold enrichment (6-mer frequency, TF over GST control)"
same,binding signal,ELF3,"1.1 fold enrichment (6-mer frequency, TF over GST control)"
same,binding signal,CRX,"1.41 fold enrichment (6-mer frequency, TF over GST control)"
same,binding signal,ETV1,"1.22 fold enrichment (6-mer frequency, TF over GST control)"
